Experimental data from PubChem BioAssay AID828 (The Scripps Research Institute Molecular Screening Center, 2007).
Out of some 140,000 compounds screened, about 550 (0.39%) were called active. No stated cut-off is given here; in the data, active means inhibition above about 27%; inactive means the rest. The sample as a whole holds a higher share of actives than the screen did.

target: Galanin receptor type 2 (Homo sapiens) (UniProt O43603); experiment: blockers of human galanin receptor 2 – cell-based, primary screen (AID 828); settings: GALR2-expressing cells, antagonist mode; at 4 µM; active compounds read high;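 further: cells stimulated with galanin 1-16 at roughly its EC80; 0% = agonist challenge control and 100% = basal control without agonist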
Sequence (O43603 whole entry, looked up): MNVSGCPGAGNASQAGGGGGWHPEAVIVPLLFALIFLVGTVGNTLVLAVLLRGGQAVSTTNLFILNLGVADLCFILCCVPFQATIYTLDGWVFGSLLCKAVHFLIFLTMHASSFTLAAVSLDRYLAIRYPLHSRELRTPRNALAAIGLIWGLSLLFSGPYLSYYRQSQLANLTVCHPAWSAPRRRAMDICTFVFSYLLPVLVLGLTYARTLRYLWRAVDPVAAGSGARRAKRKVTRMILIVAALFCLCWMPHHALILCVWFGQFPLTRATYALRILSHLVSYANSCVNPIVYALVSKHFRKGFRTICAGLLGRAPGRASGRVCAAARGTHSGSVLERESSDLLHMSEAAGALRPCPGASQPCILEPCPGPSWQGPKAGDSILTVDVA

inhibition, inactive:
CCC1C=C(c2ccccc2)C=CN=C1N(CC)CC (stereo unspecified) 15%
COC(=O)N/N=C/c1ccc(-c2ccc(Cl)c(Cl)c2)o1 -7.04%
CCOC(=O)Cc1csc(NC(=O)CSc2ccc(Br)cc2)n1 6.81%
CCOC(=O)/C(=N\Nc1cc(Cl)ccc1Cl)N1CCN(C)CC1 -4.67%
c1ccc(-c2[nH]ncc2-c2nc3ccccc3[nH]2)cc1 0.69%
O=[N+]([O-])c1cc(S(=O)(=O)N2CCCC2)ccc1NN=C1CCCC1 -1.82%
Cc1ccc(-n2c(C)cc(C(=O)CSc3nnc4ccccn34)c2C)cc1 3.5%
CN(c1nc2ccccc2n2c(-c3ccco3)nnc12)S(=O)(=O)c1ccccc1 3%
Fc1ccc2[nH]c3c(N4CCSCC4)ncnc3c2c1 22.8%
O=C(COc1ccccc1F)NNC(=O)c1ccc(N2CCCCC2)c([N+](=O)[O-])c1 -5.34%
COc1ccc(C(=O)Nc2sc(C)c(C)c2CN2CCOCC2)cc1 3.47%
Cc1cccc(C(=O)NCC(=O)OCC(=O)N2CC3(C)CC2CC(C)(C)C3)c1 (stereo unspecified) 1.61%
COc1ccc(/C=N/OCC(=O)N(Cc2ccccc2)c2ccccc2C(=O)O)cc1 2.54%
CC(=O)c1c(C)[nH]c(C(=O)NCc2ccc(C)cc2)c1C -10.3%
O=C(NNC1CC(=O)N(c2cccc(Cl)c2)C1=O)c1cccnc1 (stereo unspecified) -6.86%
COc1ccc(NS(=O)(=O)c2cc(NC(=O)/C=C/c3cc(OC)c(OC)c(OC)c3)ccc2N2CCCCC2)cc1 5.85%
Cc1ccc(Nc2nc(CSc3nnc(-c4ccncc4)n3-c3ccccc3C)cs2)cc1 -7.55%
Cc1cc(C)c(C#N)c(SCC(=O)NN2CC(=O)N(c3ccccc3F)CC2=O)n1 12.2%
COc1ccc(OC)c(/C=C/C(=O)OCC(=O)Nc2ccc3c(c2)OCCO3)c1 4.33%
CCCOC(=O)c1c(NC(=O)c2cnn3c2NC(c2ccccc2)CC3C(F)(F)F)sc2c1CCCC2 (stereo unspecified) -6.74%
Cc1ccc(C(=O)NC(=S)Nc2ccc3[nH]c(=O)[nH]c3c2)cc1C -6.84%
O=C1C2C3C=CC(C4CC34)C2C(=O)N1c1nccs1 (stereo unspecified) -7.75%
Cc1cc(N2CCN(Cc3ccc4c(c3)OCO4)CC2)n2ncnc2n1 -5.12%
O=C(NNC(=S)Nc1ccc(Br)cc1Cl)c1ccco1 1.63%
COc1ccc(NC(=O)c2nc(-n3nc(C)cc3C)ccc2Cl)cc1Cl -4.22%
O=S(=O)(/N=C(/Nc1ccccc1)c1ccccc1)c1cccs1 -10.3%
CC(C)(C)NCCCOc1ccc(Cl)cc1C(C)(C)C -7.15%
C/C(=N\Nc1ccc([N+](=O)[O-])cc1)c1ccc(-n2nncc2C(C)(C)C)cc1 -1.64%
Cc1c(C(=O)Nc2cccc(-c3nnc4n3CCCCC4)c2)oc2ccccc12 -1.52%
CSc1ccc(/C=N/NC(=O)c2cccc(Cl)c2)cc1 9.93%
CCCNC(=O)c1ccc(Cl)c(Cl)c1 10.1%
CCCN(CCC)C(=S)Nc1cc(C(=O)OC)ccc1C(=O)OC 0.52%
Cc1ccc(-c2nc(-c3cccnc3)sc2CC(=O)Nc2ccc(C)c(Cl)c2)cc1 8.6%
CCOc1ccc(S(=O)(=O)N(CC(=O)NCC(F)(F)F)Cc2ccco2)cc1 -7%
COc1ccc(C(C(=O)NC2CCCCC2)N(C(=O)CCl)c2ccccc2Cl)cc1 (stereo unspecified) 3.18%
Cc1ccc(OCC(=O)OC(C)CN(C)Cc2ccccc2)cc1 (stereo unspecified) -4.66%
O=C(Cc1ccccc1)NNC1CC(=O)N(c2ccc(Br)cc2)C1=O (stereo unspecified) -17.6%
N=C1C(=O)OCC1c1ccccc1NC(=O)CN1CCCCC1 (stereo unspecified) 0.12%
CC(C)(C)OC(=O)N/N=C/c1ccc(C(=O)O)cc1 1.78%
CC1(C)CC(=O)C/C(=N\NC(=O)c2cccs2)C1 9.6%
COc1ccc(C2CC(c3cccs3)=NN2C(=O)COC(=O)c2cc3ccccc3cc2O)cc1OC (stereo unspecified) 12.7%
COc1ccc(/C=C(\C#N)C(=O)NCCCn2ccnc2)cc1 8.04%
N#Cc1ccccc1Sc1ccccc1C(=O)OCC(=O)NC1CCCCC1 -1.21%
C=CCNC(=S)NNC(=O)c1ccc(Br)o1 0.37%
COc1ccc(N(C(=O)c2ccc(C)cc2)S(=O)(=O)c2cccs2)cc1 5.74%
COc1ccc(C2NC(=S)NC3=C2CCc2ccccc23)cc1OC (stereo unspecified) -4.17%
CNC(=O)/C(C#N)=C/c1c(F)cccc1Cl 20.6%
CC(=O)Nc1ccc(S(=O)(=O)NC(C)C(=O)OCC(=O)NC2CCCC2)cc1 (stereo unspecified) 11.3%
COc1ccc(Nc2nc(NCc3ccco3)nc(N/N=C/c3ccccc3Cl)n2)cc1 -5.3%
CCOc1ccc(NC(=O)Nc2cc(C)ccc2OC)cc1 1.77%
Cc1nn(-c2ccccc2)c(-n2cccc2)c1C(=O)O 8.6%
CN1c2ccccc2-c2nc3ccccc3n2C1c1ccco1 (stereo unspecified) -6.2%
CC1CN(C(=S)SCC(=O)c2ccccc2)CC(C)O1 (stereo unspecified) -1.6%
COc1ccc(/C=N/Nc2ncnc3sc4c(c23)CCCC4)cc1O 0.22%
COc1ccc(NC(=O)CN(Cc2ccccc2)S(C)(=O)=O)cc1OC -9.1%
COc1ccc(/C=C/C(=O)Nc2ccc3c(c2)OCCO3)cc1OC 12.7%
O=C(CSc1nc2ccc([N+](=O)[O-])cc2[nH]1)c1ccc(Cl)cc1 5.51%
CC(=O)Nc1ccc(S(=O)(=O)Nc2nc(-c3ccc(C(C)(C)C)cc3)cs2)cc1 -2.4%
COC(=O)c1cc(NC(=O)Cc2ccccc2[N+](=O)[O-])ccc1Cl 16.4%
CN(C)c1ccc(C(CNC(=O)c2ccc(F)cc2)c2c[nH]c3ccccc23)cc1 (stereo unspecified) 5.85%
CC(Cc1cccs1)NC(=O)c1cccc(Cl)c1 (stereo unspecified) 3.36%
C/C(CC1CC(C)(C)OC1=O)=N/Nc1nc(-c2ccccc2)cs1 (stereo unspecified) 7.6%
CNC(=O)c1ccsc1NC(=O)c1ccc(S(=O)(=O)N2CCOCC2)cc1 -4.99%
CCCSc1nc2[nH]ncc2c(=O)[nH]1 -7.72%
CCCN(CCC)c1c([N+](=O)[O-])c(=O)oc2ccccc12 7.9%
COc1ccc(NS(=O)(=O)c2ccc(NC(=S)NC(=O)/C=C/c3ccc(C)cc3)cc2)nn1 7.84%
O=C(NCCOCc1ccc(Cl)cc1)c1ncn[nH]1 6.29%
Cc1ccc(S(=O)(=O)/N=S(\C)C(C)C)cc1 (stereo unspecified) 0.24%
Cc1cccc(N2CCN(C(=O)c3ccccc3NC(=O)C3CCCCC3C(=O)O)CC2)c1 (stereo unspecified) 0.78%
COc1cccc(-c2ccc(C#N)c(SCC(=O)NCCc3ccc(Cl)cc3)n2)c1 6.63%
COc1ccc(-c2cc(C(=O)NC(Cc3c[nH]c4ccccc34)C(=O)O)c(C)o2)cc1OC (stereo unspecified) 2.65%
CN(C)CCNC(CC(=O)Nc1ccc(Cl)c(Cl)c1)C(=O)O (stereo unspecified) -5.57%
COc1cc2c(cc1OC)C(=O)NCC(C)(C)O2 1.34%
Cc1cc(C)nc(SC2CCCCC2NS(=O)(=O)c2ccc(Cl)cc2)n1 (stereo unspecified) -14.2%
Cc1ccc(NC(=O)Cn2nc(C)c3ccccc3c2=O)c(C)c1 8.82%
CSCCC(Nc1ccc(S(=O)(=O)N2CCOCC2)cc1[N+](=O)[O-])C(=O)OCC(=O)N(C(C)C)C(C)C (stereo unspecified) 0.86%
Cc1cccc(-n2c(C)cc(/C=N/NC(N)=S)c2C)c1 -7.75%
CC(C)/C=N/NC(=O)c1cc(Br)ccc1O 10.3%
COC(=O)[C@H]1Cc2cnoc2C[C@]1(C)C(=O)O 13.5%
COc1cc2c(cc1O)[C@H](Cc1ccc(Oc3cc(C[C@@H]4NCCc5cc(OC)c(O)cc54)ccc3O)cc1)NCC2 1.51%
Cc1cc(C(=O)COC(=O)CNC(=O)c2ccc(F)cc2)c(C)n1Cc1ccco1 3.46%

inhibition, active:
COc1ccc(/C=C/C(=O)Nc2ccc(C34CC5CC(CC(O)(C5)C3)C4)cc2)cc1OC 27.3%
CCc1ccc2c(c1)C1(NN=C(c3ccccc3)S1)C(=O)N2 (stereo unspecified) 28.2%
CC(c1cccnc1)N(CCN(C)C)C(=O)Nc1ccc(Cl)c(Cl)c1 (stereo unspecified) 29.6%
Cn1c(-c2ccco2)nc2cc3ccccc3cc21 29.7%
c1ccc(-c2nnc(SCc3nc4ccccc4[nH]3)o2)cc1 27.2%
CC1=C/C(=N\OS(=O)(=O)c2ccccc2)C=CC1=O 53.5%
Cc1nnnn1/C(=C\c1ccccc1)C(=O)OCC(=O)N1CC2(C)CC1CC(C)(C)C2 (stereo unspecified) 27.3%
c1ccc2[nH]c(-c3nc4ccccc4[nH]3)nc2c1 35.5%
COCC(C)NC(=O)c1ccc(Cl)c(Cl)c1 (stereo unspecified) 27.4%
O=C(Nc1ccccc1)c1nnsc1S(=O)(=O)c1ccc(Cl)cc1 42.4%
